Bioassay records (PubChem BioAssay)
GluA2 TARP mod: GluA2-stargazin AMPA receptor complex modulation; O88602+P19491; HEK293 GluA2+stargazin, membrane potential dye (FDSS), glutamate EC50; hits were called plate by plate, in both directions; calls only at 30 µM; actives 3.5% (n = 40,000);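 active means any of four per-well response measures lying three or more SD from its plate-wide compound average, in either direction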
GIRK2 act: Activators of human GIRK2-containing channels. P48051. HEK293 GIRK2/NPY4 cells, thallium flux fluorescence. activation (% efficacy), % for hits at 37.5 µM. 34,000 tested, under 10 active;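 active means primary screen hit, no activity in plain HEK293 cells, and in GIRK2-only cells above 5% efficacy rising with concentration; inactive means the rest, including fluorescent compounds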;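 further: efficacy is normalized control-subtracted fluorescence 15 s after thallium addition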
Target sequence (P48051 whole entry, looked up): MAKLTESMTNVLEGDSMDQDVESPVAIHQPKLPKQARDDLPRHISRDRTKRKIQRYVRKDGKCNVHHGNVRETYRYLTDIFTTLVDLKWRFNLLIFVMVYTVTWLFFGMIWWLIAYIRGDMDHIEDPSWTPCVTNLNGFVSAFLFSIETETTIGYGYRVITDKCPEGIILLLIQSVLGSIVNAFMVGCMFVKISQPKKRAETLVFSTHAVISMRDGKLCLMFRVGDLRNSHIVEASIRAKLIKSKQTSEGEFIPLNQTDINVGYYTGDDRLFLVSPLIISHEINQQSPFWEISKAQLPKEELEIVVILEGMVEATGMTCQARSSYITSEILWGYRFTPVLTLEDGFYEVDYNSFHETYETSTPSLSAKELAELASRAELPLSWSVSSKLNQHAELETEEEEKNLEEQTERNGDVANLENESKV
* hit, by the source's call; i = inactive; nt = not tested or not shown; + = active, no number. Only a selection was taken, and hits are over-represented in it overall.

SMILES	GluA2 TARP mod	GIRK2 act
O=C(Cc1cccc2ccccc12)Nc1ccc(-c2ccc3nncn3n2)cc1	i	i
CSc1ccccc1NC(=O)c1ccc(=O)n(Cc2ccccc2Cl)c1	+	i
Cc1nc(NC(=O)c2csc(Nc3cccc(Cl)c3)n2)sc1C(=O)N(C)C	nt	i
CC1CCCC1OCC(O)CN1CCc2ccccc2C1 (stereo not drawn)	i	nt
COC(=O)c1ccc(NC(=O)C(=O)NCC2CCN(C(=O)c3cccnc3)CC2)cc1	i	i
COc1ccc(CCNC(=O)Cc2c(C)[nH]c(=O)[nH]c2=O)cc1	i	i
COc1ccc2nc(-c3cccc(NC(=O)Nc4ccc(F)cc4)c3)cn2n1	+	i
Cc1c(C(=O)N2CCOCC2)c(C(F)(F)F)nn1C1CCN(C)CC1	i	i
Cc1ccc(OCCn2c(C3CC(=O)N(Cc4ccccc4)C3)nc3ccccc32)cc1 (stereo not drawn)	i	nt
COc1cccc(C(=O)Nc2ccc3c(c2)N(C(=O)c2ccco2)CC3)c1OC	i	i
NC(=O)C1CCN(C(=O)Cc2csc(Nc3cccc(Cl)c3)n2)CC1	i	i
Cc1cccc(NC(=O)CC2CCCCN2S(=O)(=O)c2cccs2)c1C (stereo not drawn)	+	i
O=[N+]([O-])c1ccc(NS(=O)(=O)c2ccc3ccccc3c2)cc1	+	nt
Cn1nccc1C(=O)Nc1cccc2c1C(=O)NC2=O	nt	i
C=CCOC(=O)C1=C(C)NC(=O)NC1c1ccc(OC)c(OC)c1 (stereo not drawn)	i	nt
Cn1c(=O)c2cc(C(=O)NCCCn3ccnc3)sc2n(C)c1=O	+	i
O=C(NCc1ccncc1)C(=O)Nc1ccc(F)c([N+](=O)[O-])c1	i	i
COc1cccc(-c2noc(-c3cn[nH]c3-c3ccccc3)n2)c1OC	i	i
O=C(CSc1nc(CC(=O)N2CCc3ccccc32)cs1)c1ccccc1	nt	i
Cn1nc(-c2cccc(NC(=O)Nc3ccccc3)c2)ccc1=O	i	i
O=C(C1COCC(=O)N1Cc1ccccc1)N1CCN(c2ccc(F)cc2)CC1 (stereo not drawn)	i	i
Cc1nc2c(ccc3nc(NC(=O)CCCS(=O)(=O)c4ccccc4)sc32)s1	+	i
CSc1ncc(Cl)c(C(=O)N2CCN(c3cccc(C)c3C)CC2)n1	i	nt
COc1cccc2sc(NC(=O)c3cc(C)n(C)n3)nc12	+	i
CC(C)S(=O)(=O)c1ccc(C(=O)Nc2nc3cc4c(cc3s2)OCCO4)cc1	i	i
SMILES	GluA2 TARP mod	GIRK2 act
COc1ccc(C(=O)Nc2ccc(-n3c(C)nc4ncccc4c3=O)cc2C)cc1	i	nt
O=C(C1c2ccccc2Oc2ccccc21)N1CCN(c2ccc(-c3ccncc3)nn2)CC1	+	i
COc1ccc(C(=O)C2C(=O)N(c3ccccc3)N=C2C)c(OC)c1 (stereo not drawn)	+	i
O=[N+]([O-])c1cccc(S(=O)(=O)NCC2COC3(CCCCC3)O2)c1 (stereo not drawn)	+	i
COc1ccc(OC)c(NC(=O)CCc2c(C)nn(-c3nc(C)c(C)c(=O)[nH]3)c2C)c1	i	i
COc1cccc(C(=O)Nc2ccc(N3CCCCS3(=O)=O)cc2)c1OC	i	nt
COc1nn(C)cc1C(=O)Nc1ccc2c(c1)N(C(=O)C1CC1)CC2	+	i
COc1ccc(OC)c2sc(NC(=O)c3ccnn3C)nc12	+	nt
COC(=O)c1sccc1S(=O)(=O)N(CC(=O)Nc1ccccc1OC)c1ccc(Cl)cc1	+	nt
COc1cc(COCC2CCN(C(=O)CC(c3ccccc3)c3ccccc3)CC2)cc(OC)c1	i	i
NS(=O)(=O)c1ccc(NC(=O)c2ccc(-c3ccccc3F)o2)cc1	i	nt
OC(COc1ccc(F)cc1)Cn1cnc(-c2ccccc2)c1 (stereo not drawn)	i	nt
CCCN1C(=O)NC2(CCN(C(=O)Nc3cccc(C(F)(F)F)c3)CC2)C1=O	i	i
Cc1cc(C)cc(OCC(O)Cn2c(C3CC(=O)N(Cc4ccccc4)C3)nc3ccccc32)c1 (stereo not drawn)	i	i
COc1ccc2sc(=NC(=O)c3ccno3)n(CCSC)c2c1	+	i
CCOc1ccc(C(=O)Nc2cccc(-c3cnc4n3CCC4)c2)cc1	+	i
Cc1n[nH]c(C)c1S(=O)(=O)N1CCC(Cn2c(C)nc3ccccc32)CC1	i	i
CC(=O)N1CCc2ccc(NC(=O)c3ccc(F)c(F)c3)cc21	i	i
COC1CS(=O)(=O)CC1OC (stereo not drawn)	+	nt
Cc1cc(C)n(-c2cc(N3CCCC(C(=O)Nc4nnc(C)s4)C3)ncn2)n1 (stereo not drawn)	i	i
CCN(CC)c1cc(C)nc(Nc2ccc(NC(=O)C(C)(C)C)cc2)n1	+	i
CCc1nnc(NS(=O)(=O)c2ccc(NC(=O)c3cc4cc([N+](=O)[O-])ccc4s3)cc2)s1	+	nt
CSc1ccccc1C(=O)NCC(c1ccsc1)N(C)C (stereo not drawn)	i	i
CN1CCN(c2nnnc3c2cnn3-c2ccccc2)CC1	i	i
